{"source": "PubChem BioAssay (Tox21)", "note": "Results filed as inconclusive are left out. Where a call stands in place of a potency, no number is given. Unmarked numbers belong to inactive results. Calls of active or inactive are those of the source. Calls come from the whole dose curve; as a rule, active = well fitted cell-killing curve with a large enough effect in the repeat runs; inconclusive = weak or mixed curves, or effect the other way; inactive = flat fitted curve, though single readings scatter.", "data": [{"assay": "qHTS RealTime-Glo MT Cell Viability Assay in HepG2 cells - 0 hour (AID 1224889); note: nearly all actives have a fitted effect of over 50% in size", "conditions": "RealTime-Glo luminescence; series mostly up to 76.8 µM", "excerpt": "U.S. Tox21 Program National Center for Advancing Translational Sciences [NCATS] NIH Chemical Genomics Center [NCGC] U.S. Environmental Protection Agency [EPA] National Institutes of Environmental Health Sciences [NIEHS] National Toxicology Program [NTP] U.S. Food and Drug Administration [FDA] Tox21 Assay Overview: Measure of cell viability is critical in the cell-base assay. Analysis of cell viability is necessary for the characterization of cell responses to cytotoxic drugs and environmental stress. A RealTime-Glo MT Cell Viability Assay to monitor cell viability in real time of continues cell culture during 40 hours of compound treatment was used to screen Tox21 10K library compounds in HepG2 cells. The RealTime-Glo MT Cell Viability Assay is a nonlytic, homogeneous, bioluminescent method to measure cell viability in real time using a simple, plate-based method. The assay involves adding NanoLuc luciferase and a cell-permeant prosubstrate to cells in culture. Viable cells reduce the proprietary prosubstrate to generate a substrate for NanoLuc luciferase. This substrate diffuses from cells into the surrounding culture medium, where it is rapidly used by the NanoLuc Enzyme to produce a luminescent signal. The signal correlates with the number of viable cells, making the assay well suited for cytotoxicity studies.\nTox21 Assay Protocol Summary: The mixture of HepG2 cell suspension and reagents were dispensed at 600cells/6 ul/well in 1536-well tissue culture treated black solid bottom plates using a Multidrop dispenser. After the assay plates were incubated at a 37 C/5% CO2 incubator for 5 hours, 23 nL of compounds dissolved in DMSO, positive and negative controls was transferred to the assay plate by a pintool work station. The plates were incubated at 37 C for 40 hours. The luminescence intensity were measured at 0h, 8h, 16h, 24h, 32h and 40h time points using ViewLux plate reader during compound treatment.", "values": [{"molecule": "COc1ccc2nc(NC(=O)Nc3ccccc3)sc2c1", "Potency": "inactive"}, {"molecule": "Cc1cc(NS(=O)(=O)c2ccc(N)cc2)nc(C)n1", "Potency": "inactive"}, {"molecule": "CC(C)(CO)[C@@H](O)C(=O)NCCC(=O)O", "Potency": "inactive"}, {"molecule": "CN1C(=O)CC(c2ccccc2)C1=O", "note": "(stereo not given)", "Potency": "inactive"}, {"molecule": "CCCCOc1cc(C(=O)NCCN(CC)CC)c2ccccc2n1", "Potency": "inactive"}, {"molecule": "Cc1ccc(C=O)s1", "Potency": "inactive"}, {"molecule": "CCCCCCCCCC#N", "Potency": "inactive"}, {"molecule": "O=C(O)c1cccc(Cl)c1Cl", "Potency": "inactive"}, {"molecule": "CCCN(CCC)C(=O)C(CCC(=O)O)NC(=O)c1ccccc1", "note": "(stereo not given)", "Potency": "inactive"}, {"molecule": "CC1=C2[C@H](/C=C(\\C)C(=O)O)CC[C@@H](C)[C@H]2CC1", "Potency": "inactive"}, {"molecule": "O=C1Nc2ccc([N+](=O)[O-])cc2C1=O", "Potency": "inactive"}, {"molecule": "Cc1c(-c2ccccc2)oc2c(C(=O)OCCN3CCCCC3)cccc2c1=O", "Potency": "inactive"}, {"molecule": "Cc1c(C(=O)NCCO)[n+](=O)c2ccccc2n1[O-]", "Potency": "inactive"}, {"molecule": "CN(C)C(=O)NC1(c2ccccc2)CCN(CCC[C@]2(c3ccc(Cl)c(Cl)c3)CCCN(C(=O)c3ccccc3)C2)CC1", "activity change, negative = cytotoxicity": "-2.18% [at 15.8 µM]"}, {"molecule": "Cc1ccc(C(C)C)cc1O", "Potency": "inactive"}, {"molecule": "CCCOc1ccc2c(c1)CC[C@@H]1[C@@H]2CC[C@]2(C)C(OC)CC[C@@H]12", "note": "(stereo not given in full)", "Potency": "inactive"}, {"molecule": "NC(=O)NS(=O)(=O)c1ccc(Cl)cc1", "Potency": "inactive"}, {"molecule": "CCOc1ccc(NS(=O)(=O)c2ccc(N)cc2)nn1", "Potency": "inactive"}, {"molecule": "O=Cc1ccc(F)c(Br)c1", "Potency": "inactive"}, {"molecule": "CCCCCCn1c(=O)c2c(ncn2C)n(C)c1=O", "Potency": "inactive"}, {"molecule": "CCCCNC(=S)NCCCC", "Potency": "inactive"}, {"molecule": "CCCCNc1ccc(C(=O)OCCN(CC)CC)cc1", "Potency": "inactive"}, {"molecule": "CCCNC(C)(C)COC(=O)c1ccccc1", "Potency": "inactive"}, {"molecule": "COc1cc(C)ccc1C(C)C", "Potency": "inactive"}, {"molecule": "OCc1ccccc1O", "Potency": "inactive"}, {"molecule": "C/C(=N\\O)[C@@H](C)NCC(C)(C)CN[C@H](C)/C(C)=N/O", "Potency": "inactive"}, {"molecule": "O=c1oc2c(O)c(O)cc3c(=O)oc4c(O)c(O)cc1c4c23", "activity change, negative = cytotoxicity": "0.919% [at 15.8 µM]"}, {"molecule": "CN(C)CCOc1ccccc1Cc1ccccc1", "Potency": "inactive"}, {"molecule": "CC(C)CC(=O)OCc1ccccc1", "Potency": "inactive"}, {"molecule": "CC(Oc1c(Cl)cccc1Cl)C1=NCCN1", "note": "(stereo not given)", "Potency": "inactive"}, {"molecule": "CC(CNC1CCCCC1)OC(=O)c1ccccc1", "note": "(stereo not given)", "Potency": "inactive"}, {"molecule": "COC(=O)c1ccc(OC)cc1", "Potency": "inactive"}, {"molecule": "CN1CCN(C2=Nc3ccccc3Oc3ccc(Cl)cc32)CC1", "Potency": "inactive"}, {"molecule": "C[C@@H]1CN(c2c(F)c(F)c3c(=O)c(C(=O)O)cn(C4CC4)c3c2F)C[C@H](C)N1", "activity change, negative = cytotoxicity": "-0.832% [at 15.8 µM]"}, {"molecule": "Nc1ccc2ccccc2c1S(=O)(=O)O", "Potency": "inactive"}, {"molecule": "Cc1nc(-c2ccccn2)ncc1C(=O)Nn1cc(C)c2cc(F)ccc21", "Potency": "inactive"}, {"molecule": "CCOc1ccccc1N", "Potency": "inactive"}, {"molecule": "NC(Cc1ccc(F)cc1)C(=O)O", "note": "(stereo not given)", "activity change, negative = cytotoxicity": "18.9% [at 6.97 µM]"}, {"molecule": "Cc1onc(-c2ccccc2)c1C(=O)Cl", "Potency": "inactive"}, {"molecule": "CCCCCCCCCC/C=C/C#N", "Potency": "inactive"}]}]}
